Test results taken from the supplement of paper PMC13392028.

Test system: PvIESI-1 RRM domain (Plasmodium vivax PVP01_0939900 aa 896-1203, GST fusion)
Experiment: RBNS R-value (6-mer enrichment in protein-bound RNA vs input library) (ratio); higher = stronger binding preference; the methods of the paper give 50 / 100 / 500 nM protein instead
Protocol: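 RNA Bind-n-Seq: recombinant GST-tagged IESI-1 RRM domain was incubated at room temperature with a random 40-nt in vitro transcribed RNA library at 250, 500 or 1000 nM protein. Bound RNA was pulled down on glutathione beads and sequenced. R-value is the enrichment of each 6-mer in the bound RNA relative to the input library. Each 6-mer sits inside the random 40-mer context, not as an isolated oligo. Values are replicate 1 only.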

Sequence	RBNS R-value (protein concentration: 250 nM)	RBNS R-value (protein concentration: 500 nM)	RBNS R-value (protein concentration: 1000 nM)
GAUGAU	3.86	4.13	3.88
GGUGAU	1.97	2.19	2.15
UGAUGC	3.72	4.04	3.95
AUGAUA	3.08	3.49	3.64
UGUGAU	2.53	2.8	2.72
UGAUCU	2	2.15	2.14
GCUGAU	2.62	2.82	2.68
AAUGAU	3.66	3.89	3.94
AUGAUU	4.49	4.79	4.59
GAUGUG	2.3	2.53	2.31
GCCCGA	1.45	1.67	1.67
CUUGAU	3.23	3.65	3.49
UCUGAU	2.94	3.21	3.02
